In PubChem BioAssay (NCI):
Values joined by “and” are separate entries in the source; they are usually repeats but may differ in a detail not shown here. Equal values may be shown once. This is part of a sample that, as a whole, favours compounds with a hit. Of some 83,000 tested, about 20% had one in any assay.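 The endpoint reported here, percent growth, reads 100 for growth as untreated, 0 for no net growth and -100 for all cells dead.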 Active and inactive are the calls of the source. The calls were made as follows: active = growth percent below 10; inactive = the rest.

How the values were obtained:
Experiment in all cases: NCI-60 one-dose screen, 48 h (100 = growth as untreated, 0 = no growth, -100 = all killed)
[1] = system: DU-145 prostate; details: 10 µM unless noted
[2] = system: K-562 leukemia; details: 10 µM unless noted
[3] = system: MDA-MB-231 breast; details: 10 µM unless noted
[4] = system: RXF 393 renal; details: 10 µM unless noted
[5] = system: SF-268 CNS; details: 10 µM unless noted
[6] = system: SF-539 CNS; details: 10 µM unless noted
[7] = system: UACC-257 melanoma; details: 10 µM unless noted
[8] = system: M14 melanoma; details: 10 µM unless noted
[9] = system: HCT-15 colon; details: 10 µM unless noted
[10] = system: HT29 colon; details: 10 µM unless noted
[11] = system: SNB-75 CNS; details: 10 µM unless noted
[12] = system: SNB-19 CNS; details: 10 µM unless noted
[13] = system: U251 CNS; details: 10 µM unless noted
[14] = system: PC-3 prostate; details: 10 µM unless noted
[15] = system: SK-MEL-5 melanoma; details: 10 µM unless noted
[16] = system: UACC-62 melanoma; details: 10 µM unless noted
[17] = system: LOX IMVI melanoma; details: 10 µM
[18] = system: SK-MEL-28 melanoma; details: 10 µM unless noted
[19] = system: MALME-3M melanoma; details: 10 µM unless noted
[20] = system: SF-295 CNS; details: 10 µM unless noted

CCCCCCCCCCCCCCCCSC(=NCC)NCC
growth [1]: 36% (inactive)
growth [2]: -59.8% (active)
growth [3]: -18.4% (active)
growth [4]: 6.55% (active)
growth [5]: 39.5% (inactive)
growth [6]: 32.8% (inactive)
growth [7]: -12.4% (active)
growth [8]: -49.8% (active)
growth [9]: -36% (active)
growth [10]: -61.4% (active)
growth [11]: 53.3% (inactive)
growth [12]: 55.3% (inactive)
growth [13]: 4.98% (active)
growth [14]: -42% (active)
growth [15]: -38% (active)
growth [16]: -8.15% (active)
growth [17]: -91.1% (active)
growth [18]: 43% (inactive)

O=C(/C=C/c1ccccc1)c1ccccc1O
growth [2]: 51.6% (inactive)
growth [19]: 97.2% (inactive)
growth [3]: 91.5% (inactive)
growth [4]: 65.7% (inactive)
growth [5]: 85.2% (inactive)
growth [20]: 94.8% (inactive)
growth [6]: 89.9% (inactive)
growth [7]: 91.8% (inactive)
growth [8]: 92.3% (inactive)
growth [10]: 84.5% (inactive)
growth [11]: 63.7% (inactive)
growth [12]: 80.1% (inactive)
growth [13]: 61.1% (inactive)
growth [14]: 92.9% (inactive)
growth [15]: 94.9% (inactive)
growth [16]: 85.8% (inactive)
growth [17]: 34.9% (inactive)
growth [18]: 93.9% (inactive)

OCCOSCCO
growth [1]: 122% (inactive)
growth [2]: 102% (inactive)
growth [3]: 121% (inactive)
growth [4]: 100% (inactive)
growth [5]: 119% (inactive)
growth [6]: 100% (inactive)
growth [7]: 102% (inactive)
growth [8]: 100% (inactive)
growth [9]: 89% (inactive)
growth [10]: 106% (inactive)
growth [11]: 99.3% (inactive)
growth [12]: 110% (inactive)
growth [14]: 113% (inactive)
growth [15]: 101% (inactive)
growth [16]: 114% (inactive)
growth [17]: 103% (inactive)
growth [18]: 108% (inactive)

CC(/C=N/NC(N)=S)Cc1ccc(C(C)C)cc1 (stereo unspecified)
growth [1]: 129% (inactive)
growth [19]: 82.9% (inactive)
growth [3]: 85.4% (inactive)
growth [4]: 69.2% (inactive)
growth [5]: 129% (inactive)
growth [20]: 73.2% (inactive)
growth [6]: 59% (inactive)
growth [7]: 69.9% (inactive)
growth [8]: 74.2% (inactive)
growth [9]: 80.2% (inactive)
growth [10]: 47.1% (inactive)
growth [11]: 71.4% (inactive)
growth [12]: 69.3% (inactive)
growth [13]: 88.7% (inactive)
growth [14]: 73.5% (inactive)
growth [16]: 54.5% (inactive)
growth [17]: 79.5% (inactive)
growth [18]: 82.4% (inactive)

CN1CCc2cc3c(c4c2C1C(O)c1ccccc1-4)OCO3 (stereo unspecified)
growth [16]: -88.3% [100 µM] (active) and -88.4% [100 µM] (active)

On1c(-c2ccccc2)nc2ccccc2c1=S
growth [16]: -68.5% [100 µM] (active) and -97.5% [100 µM] (active)

Cc1cc(O)c2c(c1)C(=O)C(c1c(C)cc3c(c1O)C(=O)C1OC1C3=O)=CC2=O (stereo unspecified)
growth [16]: -91.9% [100 µM] (active) and -93.6% [100 µM] (active)

C[C@@H]1CCC([C@@H](C)[C@H]2CC[C@H]3[C@@H]4CC[C@H]5C[C@@H](O)CC[C@]5(C)[C@H]4CC[C@]23C)=NC1
growth [16]: -45.8% [100 µM] (active) and -54.1% [100 µM] (active)

COC(=O)[C@]1(C)CCC[C@@]2(C)[C@@H]3C[C@@H]4[C@H]5C[C@@]3(CC[C@@H]21)C[C@@]45C
growth [16]: -98.2% [100 µM] (active) and -85.1% [100 µM] (active)

CCOc1ccc(NC(=O)/C(=N\N)C(C(=O)OC)c2nc3ccc(Cl)cc3[nH]c2=O)cc1 (stereo unspecified)
growth [16]: 79.7% [100 µM] (inactive) and 57.3% [100 µM] (inactive)

Cc1ccc(/C=N/Nc2cc(C)c3cccc(C)c3n2)s1
growth [16]: -91.7% [100 µM] (active) and -100% [100 µM] (active)

CC(C)(C)N/N=C(/Cc1nc2c3c(ccc2[nH]c1=O)C(=O)c1ccccc1C3=O)C(=O)NC1=C(Cl)C(=O)c2ccccc2C1=O
growth [16]: 22.1% [100 µM] (inactive) and 1.57% [100 µM] (active)

CC1=C(Cl)C[C@@H](/C(C)=C\Cl)O[C@@]1(O)C(Br)Br
growth [16]: 70.8% [100 µM] (inactive) and -44.8% [100 µM] (active)

CC1=CC[C@@H]2[C@@H](CC[C@@]2(C)O)C(C)(C)[C@H]1CC[C@@H]1[C@@]2(C)CC[C@@H](O)C(C)(C)O[C@@H]2CC[C@]1(C)O
growth [16]: -81.4% [100 µM] (active) and -96.9% [100 µM] (active)

O=C(CCc1ccccc1)ON1C(=S)NC(c2ccccc2)(c2ccccc2)C1=S
growth [16]: -47.5% [100 µM] (active) and -5.8% [100 µM] (active)

COc1ccc2c(c1)C(N)=C(c1ccccc1)C2=O
growth [16]: 80.5% [100 µM] (inactive) and 28.2% [100 µM] (inactive)

C=c1c2ccccc2oc2nc3[nH]c(N)c(C#N)c(N)c3c(=N)c12
growth [16]: 44.5% [100 µM] (inactive) and 0.738% [100 µM] (active)

COc1ccc(OC)c(Cc2cnc3nc(N)nc(N)c3c2C)c1
growth [16]: 1.25% [100 µM] (active) and -100% [100 µM] (active)

Cc1ccc(NC(=S)C#N)cc1Cl
growth [16]: -35.5% [100 µM] (active) and -95.7% [100 µM] (active)

CC1=C(C2=C(C)C(=O)C(=O)c3cc(C)ccc32)c2ccc(C)cc2C(=O)C1=O
growth [16]: -92.5% [100 µM] (active) and -100% [100 µM] (active)

CC1=CC[C@@H]2[C@@H](CC[C@@]2(C)O)C(C)(C)[C@H]1CC[C@@H]1[C@@]2(C)CCC(=O)C(C)(C)O[C@@H]2CC[C@]1(C)O
growth [16]: -76.1% [100 µM] (active) and -100% [100 µM] (active)

N=C1C(=N)c2ccccc2-c2ccccc21
growth [16]: 53.6% [100 µM] (inactive) and -56.4% [100 µM] (active)

C=C1C(=O)OC2CC3(C)CCCC(C)C3=CC12 (stereo unspecified)
growth [16]: -100% [100 µM] (active) and -93.9% [100 µM] (active)

O=C(/C=C/c1ccccc1)CCC1C(=O)c2ccccc2C1=O
growth [16]: 41.6% [100 µM] (inactive) and 19.1% [100 µM] (inactive)

CC1(C)CCC[C@]2(C)[C@@H](C=O)C(C=O)=CC[C@@H]12
growth [16]: -87.9% [100 µM] (active) and 4.13% [100 µM] (active)

C=C1C(=O)OC2CC1C(OC(=O)/C=C/c1ccccc1)C/C(C)=C/CC/C(C)=C/CCC2(C)O (stereo unspecified)
growth [16]: -95.6% [100 µM] (active) and -90.1% [100 µM] (active)

CC1(C)CCC2(C(=O)O)C(O)CC3(C)C(=CCC4C5(C)CCC(OC6OCC(O)C(O)C6OC6OCC(O)C(O)C6OC6OCC(O)C(OC7OC(CO)C(O)C(O)C7O)C6O)C(C)(C)C5CCC43C)C2C1 (stereo unspecified)
growth [16]: 97.8% [100 µM] (inactive) and 5.39% [100 µM] (active)

Fc1cccc(F)c1C1SCc2nc3cc4ccccc4cc3n21 (stereo unspecified)
growth [16]: 21.7% [100 µM] (inactive) and 19.9% [100 µM] (inactive)

C=C(C)C1CC2(C)C(C)CC(O)CC2C(OC(=O)C=C(C)C)C1O (stereo unspecified)
growth [16]: 9.73% [100 µM] (active) and 41.9% [100 µM] (inactive)

S=C1NC2=C(COc3ccccc32)C(c2ccc(Cl)cc2)N1 (stereo unspecified)
growth [16]: -56.9% [100 µM] (active) and -100% [100 µM] (active)

COc1c(/C=C/C=O)cc2c(c1OC)OCO2
growth [16]: -90.2% [100 µM] (active) and -97.4% [100 µM] (active)

CCOC(=O)C1C(C(C)C)C2(C#N)C(=N)OC1(C)C2(C#N)C#N (stereo unspecified)
growth [16]: -51.6% [100 µM] (active) and -86.9% [100 µM] (active)

COc1ccc2c(c1)C(OC)C1c3c(cc4c(c3-2)OCO4)CCN1C (stereo unspecified)
growth [16]: -93.1% [100 µM] (active) and -89.5% [100 µM] (active)

O=C(O)CCCOc1cc(-c2ccccc2F)nc2cc3c(cc12)OCO3
growth [16]: 11.6% [100 µM] (inactive) and -54.7% [100 µM] (active)

C=C(CO)C(=O)OC1CC(=C)C2CC(O)C(C)C2C2OC(=O)C(=C)C12 (stereo unspecified)
growth [16]: 60.1% [100 µM] (inactive) and -100% [100 µM] (active)

Cc1c2c(c(C)c3c[n+](C)ccc13)Oc1ccccc1O2
growth [16]: -77.7% [100 µM] (active) and -100% [100 µM] (active)

COc1ccc(Nc2nc3ccc(C(F)(F)F)cc3nc2C(=O)O)cc1
growth [16]: -46.2% [100 µM] (active) and -91.5% [100 µM] (active)

C=CCO/N=C/c1cc(NC(=S)c2ccoc2C)ccc1Cl
growth [16]: -98.8% [100 µM] (active) and -100% [100 µM] (active)

CCOC(=O)COc1cc(-c2ccccc2F)nc2cc3c(cc12)OCO3
growth [16]: 69.3% [100 µM] (inactive) and 35.8% [100 µM] (inactive)
